# Measurements taken from PubChem BioAssay (NCATS).
# Values joined by “and” are separate entries in the source; they are usually repeats but may differ in a detail not shown here. Equal entries are not always repeated. A number with no mark means an inactive call. Records with an inconclusive call do not appear. Active and inactive are the calls of the source. Unless noted, the call rests on the fitted dose curve; in most records, active means well fitted curve in the direction sought with a large enough effect in the repeat runs; inconclusive means weak or mixed curves; inactive means no such curve, though single readings can be large; an effect the other way counts as inactive or inconclusive.
# Legend:
# [1] = qHTS Assay for Identifying Gametocytocidal Compounds (AID 743244; active means well fitted curve in the direction sought with a large enough effect; an effect the other way counts as inactive or inconclusive; further: potency means the concentration at half of the fitted maximal effect;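 on max response: on the % scale 0 is the no-effect control and ±100 the full control effect; actives lower the fluorescent signal which means gametocytes are killed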); conditions: P. falciparum 3D7 stage III-V gametocytes, alamarBlue, 72 h; max response: hits give low values
# Summary of the method: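 Viability read-out was resazurin reduction (alamarBlue, 24 h) measured at Ex 525/Em 598 nm. Beforehand, late-stage (III-V) 3D7 P. falciparum gametocytes at 20,000 cells/well were incubated with compound 72 h at 37C under 5% CO2.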
# [2] = qHTS assay for small molecule agonists of the antioxidant response element (ARE) signaling pathway measured by Nrf2-dependant transcriptional activity (AID 720636); further: potency means the concentration at half of the fitted maximal effect
# Summary of the method: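 ARE-luc HepG2 cells carrying an Nrf2-responsive luciferase reporter, in medium with 1% dialyzed FBS, exposed to compound for 16 hr at 37 C, 5% CO2. Luminescence read 30 min after ONE-Glo addition.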
# [3] = qHTS assay for small molecule antagonists of the retinoid-related orphan receptor gamma (ROR-gamma) signaling pathway - cell viability counter screen (AID 720652);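 further: compound exposure lasted 16 hr before ATP read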; further: potency means the concentration at half of the fitted maximal effect
# Summary of the method: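 CHO RORE-LUC/TET-ROR line, 1,000 cells/well, 37 C 5% CO2 5 hr; cpd or DMSO + doxycycline induction, 16 hr. CellTiter-Glo, 30 min RT, luminescence = ATP content.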
# [4] = qHTS assay for small molecule agonists of the antioxidant response element (ARE) signaling pathway measured by Nrf2-dependant transcriptional activity - cell viability counter screen (AID 720653); conditions: ARE-bla HepG2 viability, CellTiter-Glo ATP luminescence, 16 h; max response: hits give low values; further: potency means the concentration at half of the fitted maximal effect; on max response: on the % scale 0 is the no-effect control and ±100 the full control effect
# Summary of the method: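 Cytotoxicity counter screen: intracellular ATP quantified by CellTiter-Glo luminescence in the same ARE-bla HepG2 plates, after 16 h compound exposure and a 2 h beta-lactamase substrate step.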
# [5] = qHTS assay for cell viability of HEK293 cells (AID 743288; active means well fitted curve in the direction sought with a large enough effect; an effect the other way counts as inactive or inconclusive; further: nearly all actives have a fitted effect of over 50% in size; further: potency means the concentration at half of the fitted maximal effect; on max response: on the % scale 0 is the no-effect control and ±100 the full control effect); conditions: ATP luminescence (CellTiter-Glo), 18 h; max response: hits give low values
# Summary of the method: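 After 18 h compound exposure at 37 C, parental HEK293 cells (2,000/well) are lysed with CellTiter-Glo and luminescence is read following 30 min at room temperature.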
# [6] = target: Hexokinase-4 (Homo sapiens) + Glucokinase regulatory protein (Homo sapiens) (UniProt P35557+Q14397); experiment: qHTS assay for inhibitors of recombinant human GCK-GKRP interaction: HTRF assay (AID 743207; active means well fitted curve in the direction sought with a large enough effect; an effect the other way counts as inactive or inconclusive;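 further: 0% = DMSO with GCK present and -100% = DMSO wells lacking GCK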)
# Chain of Hexokinase-4 (Homo sapiens) + Glucokinase regulatory protein (Homo sapiens) (P35557 whole entry, looked up): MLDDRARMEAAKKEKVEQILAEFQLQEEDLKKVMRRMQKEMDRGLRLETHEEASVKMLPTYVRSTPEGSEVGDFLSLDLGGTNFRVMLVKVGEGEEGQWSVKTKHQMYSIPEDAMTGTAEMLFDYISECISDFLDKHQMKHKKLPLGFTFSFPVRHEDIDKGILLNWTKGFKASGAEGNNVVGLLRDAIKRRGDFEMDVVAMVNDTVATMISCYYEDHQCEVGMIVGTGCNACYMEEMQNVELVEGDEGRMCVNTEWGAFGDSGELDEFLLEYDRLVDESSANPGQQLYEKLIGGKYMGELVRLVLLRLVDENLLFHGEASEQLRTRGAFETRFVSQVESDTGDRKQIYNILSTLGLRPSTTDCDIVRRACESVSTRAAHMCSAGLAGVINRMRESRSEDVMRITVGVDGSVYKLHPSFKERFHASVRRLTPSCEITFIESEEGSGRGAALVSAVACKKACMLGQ
# Chain of Hexokinase-4 (Homo sapiens) + Glucokinase regulatory protein (Homo sapiens) (Q14397 whole entry, looked up): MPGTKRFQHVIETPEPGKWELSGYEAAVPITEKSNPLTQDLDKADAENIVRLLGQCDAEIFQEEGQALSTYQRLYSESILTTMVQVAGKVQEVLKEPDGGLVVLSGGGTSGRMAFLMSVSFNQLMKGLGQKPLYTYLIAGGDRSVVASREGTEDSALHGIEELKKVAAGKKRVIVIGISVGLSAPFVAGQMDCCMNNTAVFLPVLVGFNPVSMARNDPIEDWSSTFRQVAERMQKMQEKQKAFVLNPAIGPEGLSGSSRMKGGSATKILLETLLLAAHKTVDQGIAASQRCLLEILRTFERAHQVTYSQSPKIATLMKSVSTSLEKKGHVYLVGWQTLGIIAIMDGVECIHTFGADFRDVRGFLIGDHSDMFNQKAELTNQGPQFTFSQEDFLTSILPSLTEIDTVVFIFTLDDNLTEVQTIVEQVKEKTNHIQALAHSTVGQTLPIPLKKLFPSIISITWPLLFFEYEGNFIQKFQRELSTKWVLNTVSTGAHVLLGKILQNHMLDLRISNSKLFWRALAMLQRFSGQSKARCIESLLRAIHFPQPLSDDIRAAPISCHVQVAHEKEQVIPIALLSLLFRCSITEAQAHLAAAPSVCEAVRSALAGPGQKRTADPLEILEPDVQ
# Summary of the method: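 GST-GCK and FLAG-GKRP (5 nM each) were combined with 2 uM S6P in pH 7.1 Hepes/MgCl2/KCl/DTT buffer, then compound and anti-FLAG XL665/anti-GST K antibodies were added. After 60 min at room temperature, HTRF 665/615 nm emission was read.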
smiles,measurement,setting,value
[2H]C([2H])([2H])[C@H](N)Cc1ccccc1,max response,[1],14.3%
CCOC(=O)c1ccccc1C(=O)OCC,Potency,[2],inactive
same,Potency,[3],inactive
same,max response,[4],8.89% and -10.7% and -8.42%
same,max response,[5],-2.28% and 4.29% and 3.24%
COC1=CC(=O)O[C@@H](/C=C/c2ccccc2)C1,Potency,[2],inactive
same,Potency,[3],inactive
same,max response,[4],4.02%
same,max response,[5],-13.6%
ClC1C(Cl)C(Cl)C(Cl)C(Cl)C1Cl (configuration not stated),Potency,[2],inactive
same,max response,[4],-5.28% [middle of 4 runs]
same,max response,[5],-11% [middle of 4 runs]
N#CN,Potency,[2],inactive
same,max response,[4],-18.5%
same,max response,[1],10.9%
same,max response,[5],-11.1%
CC(C)(C)c1cc(O)ccc1O,Potency,[3],inactive
same,max response,[4],21.5% and -0.658% and -3.53%
same,Potency,[1],31.6 µM (active) and 3.55 µM (active)
same,max response,[5],-11% and 8.59% and 5.79%
COc1ccc2c(c1OC)C(=O)OC2C1c2cc3c(cc2CCN1C)OCO3 (configuration not stated),Potency,[2],inactive
same,Potency,[3],inactive
same,max response,[4],-15.1%
same,max response,[5],-5.26%
CC(C)CC(NP(=O)(O)O[C@@H]1O[C@@H](C)[C@H](O)[C@@H](O)[C@H]1O)C(=O)NC(Cc1c[nH]c2ccccc12)C(=O)O (some centres not stated),outcome,[6],inactive
[O]=[Cr](=[O])([OH])[O][Cr](=[O])(=[O])[OH],Potency,[2],inactive
same,Potency,[3],11.9 µM (active)
same,max response,[4],-23.9%
same,max response,[1],21.1% and 18.4%
same,Potency,[5],39.8 µM (active) and 15.8 µM (active)
O=[N+]([O-])c1ccccc1,Potency,[2],inactive
same,Potency,[3],inactive
same,max response,[4],-3.95% and -3.49%
same,max response,[1],18.1%
same,max response,[5],-0.844% and 8.43%
O=C1C[C@@H]2OCC=C3CN4CC[C@]56c7ccccc7N1[C@H]5[C@H]2[C@H]3C[C@H]46,Potency,[2],inactive
same,max response,[4],-11.2%
same,max response,[1],1.95%
same,max response,[5],-21.9%
[Cl-].[Cl-].[Hg+2],Potency,[2],21.1 µM (active)
same,Potency,[3],1.68 µM (active)
same,max response,[4],-13.5%
same,Potency,[5],44.7 µM (active)
CCOP(=O)(OCC)O/C(=C/Cl)c1ccc(Cl)cc1Cl,Potency,[2],inactive
same,max response,[4],-18.8% and -8.15%
same,max response,[1],-0.665%
same,max response,[5],-28.5% and -27.3%
CC(C)Nc1ccc(Nc2ccccc2)cc1,max response,[4],-21.1%
same,Potency,[1],10 µM (active)
CCCSP(=O)(OCC)SCCC,Potency,[2],inactive
same,max response,[4],-15.9%
same,max response,[1],-10.7%
same,max response,[5],-0.31%
O=C(NCNC(=O)NC1C(=O)NC(=O)N1CO)NC1C(=O)NC(=O)N1CO (configuration not stated),Potency,[2],inactive
same,max response,[4],1.81%
same,max response,[1],20.5%
same,max response,[5],-3.93%
O=c1[nH]c(=O)n(Cl)c(=O)n1Cl,Potency,[2],inactive
same,max response,[4],-11%
same,max response,[1],6.71%
same,max response,[5],-3.48%
COCC(C)N(C(=O)CCl)c1c(C)csc1C (configuration not stated),max response,[4],-1.95%
same,max response,[1],-1.03%
same,max response,[5],-15.8%
ClC=C(Cl)Cl,Potency,[2],inactive
same,Potency,[3],inactive
same,max response,[4],-6.12% and -5.8%
same,max response,[5],5.41% and -9.88%
O=[N+]([O-])C(Br)(CO)CO,max response,[4],-12.6%
same,Potency,[5],50.1 µM (active)
O=C/C=C/c1ccccc1,Potency,[3],inactive
same,max response,[4],12.8% and -6.35%
same,max response,[1],4.39%
same,max response,[5],-23.6%
C[CH2][Hg][S]c1ccccc1C(=O)O,Potency,[4],44.7 µM (active)
same,Potency,[1],1.41 µM (active)
same,Potency,[5],50.1 µM (active)
O=C1C=C2C=C[C@@H]3C[C@@]2(O1)[C@H]1CCCCN31,Potency,[1],7.08 µM (active)
C/C(=C\c1csc(C)n1)[C@@H]1C[C@@H]2O[C@]2(C)CCC[C@H](C)[C@H](O)[C@@H](C)C(=O)C(C)(C)[C@@H](O)CC(=O)O1,max response,[1],12.6%
C[C@H]1CCC[C@H](O)CCCCCc2cc(O)cc(O)c2C(=O)O1,Potency,[2],inactive
same,Potency,[3],inactive
same,max response,[4],-13.4%
same,max response,[1],5.29%
same,max response,[5],-4.88%
CC[C@H](C)[C@H]1O[C@]2(C=C[C@@H]1C)C[C@@H]1C[C@@H](C/C=C(\C)[C@@H](O[C@H]3C[C@H](OC)[C@@H](O[C@H]4C[C@H](OC)[C@@H](O)[C@H](C)O4)[C@H](C)O3)[C@@H](C)/C=C/C=C3\CO[C@@H]4[C@H](O)C(C)=C[C@@H](C(=O)O1)[C@]34O)O2,Potency,[2],inactive
same,Potency,[4],39.8 µM (active)
same,max response,[1],-7.27%
